Pf growth 96h: Primary qHTS for delayed death inhibitors of the malarial parasite plastid, 96 hour incubation. P. falciparum luciferase reporter growth, 96 h. Potency, µM (highest dose often 28.7 µM), actives largely listed as inhibitors. 320,000 tested, 6.9% active
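Readout is luminescence from an integrated firefly luciferase in P. falciparum. Red cells, 2% hematocrit and 0.05% parasitemia final, were cultured with compound through two parasite generations (96 hours) at 37 C, 5% CO2.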
Lassa entry inh: qHTS for Inhibitors of binding or entry into cells for Lassa Virus; Lassa virus pseudotype entry inhibition, cell reporter; Potency, µM (top dose mostly 37.9 µM), most hits filed as inhibitors; 300,000 tested, 1.2% active; calls by dose curve; tested in HEK293 cells; further: nearly all actives have a fitted effect of over 50% in size
Pf growth 48h: Primary qHTS for delayed death inhibitors of the malarial parasite plastid, 48 hour incubation. P. falciparum luciferase growth in erythrocytes, 48 h. Potency, µM (highest dose often 28.7 µM), usual class: inhibitors. 310,000 tested, 5.9% active. AID 504832, 2011
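Growth was read as firefly luciferase luminescence after a 48 h, 37 C, 5% CO2 exposure of compounds to reporter-bearing P. falciparum cultures (0.1% parasitemia, 2% hematocrit final) in Albumax-supplemented RPMI 1640.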
Cycloheximide cs: Cycloheximide Counterscreen for Small Molecule Inhibitors of Shiga Toxin; cell reporter, cycloheximide protein synthesis inhibition counterscreen; max response, %; 300,000 tested, 12% active; AID 2314, 2010; in the data active means max response mostly above about 13%, no sharp cut-off; inactive means mostly below about 14%; further: read at 38.3 µM for the half of the compounds with a filed dose
Shiga inhibitor: A qHTS for Small Molecule Inhibitors of Shiga Toxin; AID 2315, 2010; inhibition, % at 38.7 µM; Vero cells, Shiga toxin protein synthesis inhibition reporter; 290,000 tested, 9.2% active; in the data active means inhibition mostly above about 28%, no sharp cut-off; inactive means mostly below about 43%
MARV entry inh: qHTS for inhibitors of binding or entry into cells for Marburg Virus | 300,000 tested, 1.8% active | Potency, µM (top dose mostly 37.8 µM), hits mostly inhibitors | Marburg virus pseudotyped entry inhibition, cell reporter; calls by dose curve; tested in HEK293 cells
A number is an active result; n = inactive; u = inconclusive; x = no result shown; + = active, no number; [ ] = another dose, or the depositor's remark. Most compounds without a hit are left out; they make up all but 19% or so of the library. Unless noted, the call rests on the fitted dose curve; in most records, active means well fitted inhibition curve with a large enough effect; inconclusive means small, poorly fitted or top-dose-only effect, or another doubt; inactive means no such curve, though single readings can be large or run the other way.

SMILES | Pf growth 96h | Lassa entry inh | Pf growth 48h | Cycloheximide cs | Shiga inhibitor | MARV entry inh
Cc1ccc2c(c1)-c1ncc(C(=O)c3ccccc3O)cc1CO2 | x | n | x | x | x | n
COCc1cc(=O)n2[nH]c(-c3ccccc3)cc2n1 | n | n | x | 23.3 | n | n
COC(=O)c1sccc1NC(=S)N1CCN(c2cc(C)ccc2C)CC1 | n | u | 10.4µM | n | n | u
CCOc1ccccc1CNC(=O)Cn1ccc2cc(S(=O)(=O)N3CCCC3)ccc21 | 13.1µM | n | u | n | n | n
O=C(CCCCCNc1nc(=S)[nH]c2ccccc12)NCCC1=CCCCC1 | n | u | u | n | n | n
Cc1ccc(N2C(=O)c3ccccc3C2=O)cc1Cl | n | n | n | n | n | n
COc1cccc(NC(=O)N2CCN(c3cccc(C)c3)C(C)C2)c1 (stereo not drawn) | n | u | n | 34 | 50 | u
Cc1cc(C(=O)N[C@@H](c2ccccc2)[C@]2(C)C[C@H]2[C@@H](C)C(=O)Nc2ccc3ccccc3c2)no1 | u | n | n | n | n | n
COCCNC(=O)c1c(NC(=O)c2ccc(Br)o2)n(Cc2ccccc2)c2nc3ccccc3nc12 | u | n | 13.1µM | n | n | n
CCOC(=O)C1=C(C)NC(C)=C(C(=O)OCC)C1c1ccc(OC)cc1 | n | u | u | n | n | n
COc1ccc(-c2ccc(NS(=O)(=O)c3cc([N+](=O)[O-])c(C)c([N+](=O)[O-])c3)cc2)nn1 | n | x | n | n | n | x
CC(C(=O)OCC(=O)c1ccccc1)N1C(=O)c2ccccc2C1=O (stereo not drawn) | n | n | n | n | n | n
CC(=O)c1sc(=S)n(-c2ccc(Cl)cc2)c1C | n | x | n[5.75 µM] | n | n | x
CCCCCNC(=O)c1ccccc1SC | x | n | n | n | n | n
CCCC(=O)Nc1ccc(Cl)c(NC(=O)c2cccc(OC)c2)c1 | n | u | n | n | n | n
Cc1occc1C(=O)N=Nc1c(O)[nH]c2ccc(Br)cc12 | 4.1µM | x | n | 33 | 75 | n
Cc1ccc(Cn2nnnc2CN2CCC(NC(=O)c3ccc(Br)cc3)CC2)cc1 | u | n | 3.7µM | n | n | n
CC(C)NC(=O)CN1CCN(Cc2nc(C(c3ccccc3)c3ccccc3)no2)CC1 | n | n | 9.28µM | n | n | n
CSc1cccc(NS(=O)(=O)c2ccc3[nH]cc(C(=O)N4CCCCCC4)c(=O)c3c2)c1 | x | n | x | x | x | n
COc1cc(OC)cc(C(=O)Nc2ccc3c(c2)CCCN3C(=O)c2cccs2)c1 | u | u | u | n | n | x
COc1ccc(NC(=O)c2cc3c(-c4ccc(OC)c(OC)c4)nn(C)c3s2)cc1OC | n | 13µM | x | 51 | 100 | 13µM
CC(=O)N=C1SC2CS(=O)(=O)CC2N1c1ccc(-c2nc3ccc(C)cc3s2)cc1 (stereo not drawn) | n | x | n | 18 | 54 | n
CC(=O)NC(c1ccccc1)c1nc2ccccc2[nH]1 (stereo not drawn) | n | n | n | n | n | n
CC(C)(C)C(=O)/C(=C\c1cccc([N+](=O)[O-])c1)n1cncn1 | n | u | 13µM | n | n | 2.2µM
O=C(O)c1cccnc1SCc1ccccc1Cl | u | n | n | n | n | n
SMILES | Pf growth 96h | Lassa entry inh | Pf growth 48h | Cycloheximide cs | Shiga inhibitor | MARV entry inh
O=C(CNC(=O)c1ccccc1)OCc1cc(=O)n2nc(C3CCCCC3)sc2n1 | x | n | x | x | x | x
Cc1ccc(S(=O)(=O)N[C@@H](Cc2ccccc2)C(=O)CCl)cc1 | n | 4.61µM | n | n | n | 10.3µM
O=C(O/N=C1\CCCc2ccccc21)c1ccc(F)cc1 | n | n | n | 16 | 21 | u
Cc1ccc(C(=O)OCC(=O)NCc2cccs2)c(C)c1 | n | u | n | 41 | 113 | n
CCN(CC)C(=O)COc1ccc2c(-c3ccccc3)cc(=O)oc2c1 | n | u | u | n | n | n
CCN(CC)C(=O)C1CCCN(Cc2ccc3ccccc3c2)C1 (stereo not drawn) | 13µM | n | n | n | n | u
CCN(C1CCS(=O)(=O)C1)S(=O)(=O)c1cccc([N+](=O)[O-])c1 (stereo not drawn) | n | n | n | n | n | n
Cc1onc(-c2ccccc2Cl)c1C(O)c1ccc(F)cc1 (stereo not drawn) | u | n | x | n | n | n
CCOC(=O)c1c(-c2ccccc2)csc1NC(=O)c1cc(-c2cccc(Cl)c2)on1 | x | n | x | x | x | u
Cc1ccc(S(=O)(=O)N(C)c2c(C)ccc(S(=O)(=O)N3CCN(C)CC3)c2C)cc1 | u | n | n | n | n | n
O=C(Nc1ccn(Cc2ccccc2F)n1)c1ccc(COc2ccccc2Cl)cc1 | x | u | u | n | n | u
O=[N+]([O-])c1ccccc1OCCCN1CCOCC1 | n | n | n | 9.3 | n | u
CCC1CCC(NC(=O)Nc2cccc(OC)c2)CC1 (stereo not drawn) | n | n | n | 52 | 64 | u
COc1ccc(C(=O)NCC(=O)NCC2(N(C)C)CCCCC2)cc1OC | u | n | x | n | n | n
O=C1CC(c2ccccc2)n2nc(NS(=O)(=O)c3ccccc3)nc2N1 (stereo not drawn) | x | n | n | n | n | u
COc1ccc(N(C(=O)Nc2ccc(Cl)cc2)C2=NCCC2)cc1 | u | 6.51µM | n | n | n | n
CCc1ccccc1S(=O)(=O)Cc1ccc(C(=O)N2CCN(c3ccccc3OC)CC2)o1 | u | x | x | n | n | x
COC(=O)C1=C(c2ccc(F)cc2F)C[C@@H]2CC[C@H]1N2C(=O)NC(C)C | n | x | n | x | x | x
CN(Cc1ccccc1)Cc1nc2scc(-c3ccccc3)c2c(=O)[nH]1 | u | n | u | n | n | u
CNC(=S)N/N=C1\CC(c2ccccc2)Oc2ccccc21 (stereo not drawn) | 6.6µM | n | 10µM | n | n | n
O=C(Nc1cccc(Cl)c1)c1cnn2cccnc12 | x | u | n | 38 | + | u
N=Cc1c(O)n(-c2ccc(C34CC5CC(CC(C5)C3)C4)cc2)c(=O)[nH]c1=O | n | n | n | 47.9 | 27.0 | n
Oc1c(C(Nc2nc3ccccc3s2)c2ccco2)ccc2cccnc12 (stereo not drawn) | u | u | 0.104µM | n | n | u
O=C(Nc1ccccc1)C(=O)c1cn(CC(=O)N2CCCCC2)c2ccccc12 | 10.4µM | u | n | n | n | n
Cc1ccc(C(=O)N/C(=C/c2cccs2)C(=O)NCc2ccco2)cc1 | 0.52µM | n | n | n | n | n
